Measurements reported in PubChem BioAssay AID2278 (National Center for Advancing Translational Sciences (NCATS), 2010).
Results filed as inconclusive are left out. Active and inactive are the calls of the source. Calls come from the whole dose curve; as a rule, active = well fitted curve in the direction sought with a large enough effect; inconclusive = small, poorly fitted or top-dose-only effect, or another doubt; inactive = no such curve, though single readings can be large or run the other way.

Molecular target: Group 10 secretory phospholipase A2 (Mus musculus) (UniProt Q9QXX3)
Sequence (Q9QXX3 whole entry, looked up): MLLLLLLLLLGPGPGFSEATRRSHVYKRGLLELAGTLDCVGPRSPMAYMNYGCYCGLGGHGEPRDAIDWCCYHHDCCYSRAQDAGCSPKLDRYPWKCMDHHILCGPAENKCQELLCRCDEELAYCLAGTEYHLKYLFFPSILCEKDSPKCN
Assay: Secondary Assay for Inhibitors of Ubiquitin-specific Protease USP2a: PLA2 Counterscreen
Details: purified murine PLA2, NBD C6-HPC fluorescence; series mostly up to 57.5 µM
Text: NIH Molecular Libraries Screening Centers Network [MLSCN] NIH Chemical Genomics Center [NCGC] MLSCN Grant: XO1-MH079852-01 PI Name: Nicholson, Ben. Progenra Inc, Malvern, PA NCGC Assay Overview: Homeostasis of cellular proteins is maintained through a combination of synthesis and degradation. The pathway that accounts for the majority of protein degradation is the ubiquitin-proteasomal pathway. Ubiquitin (Ub) is highly conserved in all cells and the generation of a multi-Ub chain typically targets proteins for degradation by the proteasome. However, ubiquitination is highly reversible and dynamic. Deubiquitination, the reverse process, is catalyzed through the action of enzymes referred to as isopeptidases or deubiquitinating enzymes (DUBs). […]
NCGC Assay Protocol Summary: The assay buffer, prepared fresh at the day of the assay, contains 20mM Tris-HCl pH 8.0, 2mM CaCl2, 2mM beta-mercaptoethanol, 0.1% DMSO. […] Plates were read immediately on an Envision (Perkin Elmer) plate reader using wavelengths of Ex 460nm /Em 535nm. Then, the assay plates were incubated for 2.5 hours and read again on the Envision using the same settings. […] Concentration-response curves were fitted to the normalized data and the concentration-response curves were then classified based on curve quality (r2), response magnitude and degree of measured activity. The time zero reading was used to flag fluorescence artifacts. […]

CC1=NCCc2c1[nH]c1cc(O)ccc21
outcome: inactive

Cc1ccc2scc(N3CCN(C)CC3)c(=O)c2c1
outcome: inactive
